From paper PMC7826789 (International Journal of Molecular Sciences, 2021)

test system: STK17A

SMILES | Kinases covered
CC(C)c1cc(-c2ccc3c(N)n[nH]c3c2)nc(N)n1 [GSK2250882] | STK17A
CNc1nc(-c2ccc3c(N)n[nH]c3c2)cc(N2C[C@@H](C(=O)Nc3ccccc3)CC[C@H]2C)n1 [GSK2298859] | STK17A
C[C@@H]1CCNC(=O)c2cc3ccc(C(=O)Nc4nc5ccccc5n4CCCN(C)C)cc3n21 [BI00645435] | STK17A
C[C@H]1CC[C@@H](C(=O)Nc2ccccc2)CN1c1cc(-c2ccc3c(N)n[nH]c3c2)nc(N)n1 [GSK2283293] | STK17A

test system: TEK

SMILES | Kinases covered
COC(=O)Nc1nc2ccc(Oc3ccc(NC(=O)Nc4cc(C(F)(F)F)ccc4F)cc3)cc2s1.Cl [GW693917A] | TEK
Cl.O=C(Nc1ccc(Oc2ccc3[nH]c(NC(=O)c4ccccc4)nc3c2)cc1)Nc1cc(C(F)(F)F)ccc1F [GW709042A] | TEK
Cl.O=C(Nc1ccc(Oc2ccc3[nH]c(NC(=O)c4ccco4)nc3c2)cc1)Nc1cc(C(F)(F)F)ccc1F [GW683134A] | TEK
Nc1ncnc2occ(-c3ccc(NC(=O)Nc4cc(C(F)(F)F)ccc4F)cc3)c12 [GW770249X] | TEK

test system: TYK2

SMILES | Kinases covered
Nc1ncnc2[nH]c(-c3ccccc3)nc12 [AH5015] | TYK2
COc1ccc(-c2cc3c(N)ncnc3o2)cc1 [GW642138X] | TYK2
CN(C)C/C=C/C(=O)Nc1ccc(C(=O)Nc2cccc(Nc3ncc(Cl)c(-c4c[nH]c5ccccc45)n3)c2)cc1 [THZ1] | TYK2

test system: YSK4

SMILES | Kinases covered
NC(=O)c1cccnc1COc1cc(-c2ccc(N3CCOCC3)nc2)cc2ncccc12 [BI01125081] | YSK4
COc1cc2c(cc1OC)C(=C(Nc1ccccc1)c1cccc(CN)c1)C(=O)N2 [BIBF0846CL] | YSK4
CCCc1cc(N2CCCN(C)CC2)nc2sc3c(N)ncnc3c12 [BI00604564] | YSK4
Cc1cc(NC(=O)c2cccc(NC(=O)/C=C/CN(C)C)c2)ccc1Nc1nccc(-c2cccnc2)n1 [JNK-IN-7] | YSK4
CC(C)N1CC(=O)N(C)c2cnc(Nc3cccc(S(=O)(=O)CCN4CCOCC4)c3)nc21 [BI00009348] | YSK4
